Here are results for 33 compounds from PubChem BioAssay (Tox21).

Results filed as inconclusive are left out. Entries that show only a call come without a potency. Active and inactive are the calls of the source. Unless noted, calls come from the whole dose curve.

Sequence of D(2) dopamine receptor (Homo sapiens) (P14416 whole entry, looked up): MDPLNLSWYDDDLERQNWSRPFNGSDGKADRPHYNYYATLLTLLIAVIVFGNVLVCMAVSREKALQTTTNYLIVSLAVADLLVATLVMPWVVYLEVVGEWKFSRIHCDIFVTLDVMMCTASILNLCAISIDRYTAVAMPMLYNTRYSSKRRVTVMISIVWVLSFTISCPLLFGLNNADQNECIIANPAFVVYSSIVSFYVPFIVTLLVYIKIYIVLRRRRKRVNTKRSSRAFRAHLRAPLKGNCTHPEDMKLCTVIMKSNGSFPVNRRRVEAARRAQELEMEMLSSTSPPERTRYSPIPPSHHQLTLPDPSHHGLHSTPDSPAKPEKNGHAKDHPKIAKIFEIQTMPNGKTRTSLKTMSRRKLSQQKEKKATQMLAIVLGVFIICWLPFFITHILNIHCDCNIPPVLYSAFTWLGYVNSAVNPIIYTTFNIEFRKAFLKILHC

The target in the first test is D(2) dopamine receptor (Homo sapiens) (UniProt P14416). Nature of the test: Dopamine D2 receptor (DRD2) small molecule agonists, cell-based qHTS assay (AID 1963594). Note: nearly all actives have a fitted effect of over 35% in size. The settings on record: HEK293-DRD2 cAMP HTRF, agonist mode, 30 min; series mostly up to 92.4 µM. An outline of the steps:
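HEK293 cells stably expressing DRD2 were cultured 24 h at 37 C, then given Ro20-1724 (0.1 mM final) and compounds for 10 min at room temperature. NKH477 (200nM) was then added for 30 min. cAMP was read by HTRF.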
In general terms: Quantitative high-throughput screening tests each substance at several concentrations.
In the case of `C=C1C(=C/C=C2\CCC[C@]3(C)[C@@H]([C@H](C)/C=C/[C@@H](O)C4CC4)CC[C@@H]23)C[C@@H](O)C[C@@H]1O`, the Potency result was “inactive”.

As for `COc1c2occc2cc2ccc(=O)oc12`, the Potency result is “inactive”. With `CC(=O)O[C@@]12CO[C@@H]1C[C@H](O)[C@@]1(C)C(=O)[C@H](O)C3=C(C)[C@@H](OC(=O)[C@H](O)[C@@H](NC(=O)OC(C)(C)C)c4ccccc4)C[C@@](O)([C@@H](OC(=O)c4ccccc4)[C@H]21)C3(C)C`, the Potency result is “inactive”. The same measure, in the same setting: then `O=P(c1ccccc1)(c1ccccc1)c1ccccc1`, with “inactive”; and `CC1(C)CCC[C@]2(C)[C@H]3CCO[C@]3(C)CC[C@@H]12`, with “inactive”; and `O=C(NCC(O)CO)c1c(I)c(C(=O)NCC(O)CO)c(I)c(N(CCO)C(=O)CO)c1I` (stereo not given), with “inactive”. Same read-out and setting: then `CC[C@@H]([C@H](C)O)n1ncn(-c2ccc(N3CCN(c4ccc(OC[C@@H]5CO[C@@](Cn6cncn6)(c6ccc(F)cc6F)C5)cc4)CC3)cc2)c1=O`, with “inactive”; and `S=P(N1CC1)(N1CC1)N1CC1`, with “inactive”; and `O=C1Cc2ccccc2C1`, with “inactive”. On the same count and under the same terms, under `Cc1c(C)n(Cc2ccccc2)c2ccc(C(=O)OCCN(C)C)cc12` stands “inactive”; under `C=C(C)C(=O)OCC(O)COc1ccc(C(C)(C)c2ccc(OCC(O)COC(=O)C(=C)C)cc2)cc1` (stereo not given), “inactive”; under `COc1cc(Cl)c(OC)cc1N`, “inactive”. Consider `Clc1ccccc1CN1CCc2sccc2C1`, for which the Potency result was “inactive”.

On to `COc1ccc2cc([C@H](C)C(=O)O)ccc2c1`, for which the Potency entry is “inactive”. Turning to `CC1CCCC1`, the Potency entry was “inactive”. Same read-out and setting: under `CN1[C@@H]2CC(OC(=O)[C@H](CO)c3ccccc3)C[C@H]1[C@@H]1O[C@@H]12` (stereo not given in full) stands “inactive”; under `CS(=O)(=O)c1ccc([C@@H](CC2CCCC2)C(=O)Nc2cnccn2)cc1Cl`, “inactive”; under `CCCCOC(=O)c1ccccc1C(=O)OCC(CC)CCCC` (stereo not given), “inactive”. Same read-out and setting: under `COc1ccc2ccccc2c1` stands “inactive”; under `CN(C)CCOC(c1ccccc1)c1ccccc1`, “inactive”; under `CCOC(=O)CC(=O)C(=O)OCC`, “inactive”. For `COc1cc([C@@H]2c3cc4c(cc3[C@@H](O[C@@H]3O[C@@H]5CO[C@@H](C)O[C@H]5[C@H](O)[C@H]3O)[C@H]3COC(=O)[C@H]23)OCO4)cc(OC)c1O`, the Potency result was “inactive”. Take `COCCOC`: the Potency entry is “inactive”. Same read-out and setting: then `COC(=O)[C@H]1[C@H]2C[C@@H]3c4[nH]c5cc(OC)ccc5c4CCN3C[C@H]2C[C@@H](OC(=O)/C=C/c2ccc(O)c(OC)c2)[C@@H]1OC`, with “inactive”. Still for that read-out and setting: under `CC(C)(C(=O)O)c1ccc(C(O)CCCN2CCC(C(O)(c3ccccc3)c3ccccc3)CC2)cc1` (stereo not given) stands “inactive”; under `CC(C)(C)c1csc(-c2cc3cc(OCc4ccccc4CC(=O)O)ccc3o2)n1`, “inactive”; under `CC(=O)N(C)C`, “inactive”.

`CN1CCN(CCCN2c3ccccc3Sc3ccc(S(=O)(=O)N(C)C)cc32)CC1`: the Potency result was “inactive”.

A further test shares this target. Description: Dopamine D2 receptor (DRD2) small molecule antagonists, cell-based qHTS assay (AID 1963595; active = well fitted inhibition curve with a large enough effect in the signal ratio in the repeat runs, with a control signal flat; the % refers to the signal ratio; note: potency is the fitted concentration of half-maximal effect). As to conditions: HEK293-DRD2 cAMP HTRF antagonist mode; series mostly up to 92.4 µM. An outline of the steps: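 Antagonism was scored as restored cAMP in HEK293-DRD2 cells. These cells were stimulated with 200 nM NKH477 and 12 nM quinpirole for 30 min at room temperature, in the presence of 0.1 mM Ro20-1724.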
Consider `COc1cc(C)nc(-n2nc(C)cc2OC)n1`, for which the Potency entry is “inactive”. On to `COc1c2occc2cc2ccc(=O)oc12`, for which the Potency entry is “inactive”. `CC(=O)O[C@@]12CO[C@@H]1C[C@H](O)[C@@]1(C)C(=O)[C@H](O)C3=C(C)[C@@H](OC(=O)[C@H](O)[C@@H](NC(=O)OC(C)(C)C)c4ccccc4)C[C@@](O)([C@@H](OC(=O)c4ccccc4)[C@H]21)C3(C)C`: the Potency entry was “inactive”. Take `O=P(c1ccccc1)(c1ccccc1)c1ccccc1`: the Potency result is “inactive”. On to `Cc1cnc(C(=O)NCCc2ccc(S(=O)(=O)NC(=O)NC3CCCCC3)cc2)cn1`, for which the Potency result is “inactive”. The same measure, in the same setting: under `CNCC[C@H](Oc1cccc2ccccc12)c1cccs1` stands “inactive”; under `CC1(C)CCC[C@]2(C)[C@H]3CCO[C@]3(C)CC[C@@H]12`, “inactive”; under `O=C(NCC(O)CO)c1c(I)c(C(=O)NCC(O)CO)c(I)c(N(CCO)C(=O)CO)c1I` (stereo not given), “inactive”. `CC[C@@H]([C@H](C)O)n1ncn(-c2ccc(N3CCN(c4ccc(OC[C@@H]5CO[C@@](Cn6cncn6)(c6ccc(F)cc6F)C5)cc4)CC3)cc2)c1=O`: the Potency result was “inactive”.

For the compound `O=C1Cc2ccccc2C1`, the Potency entry is “inactive”.

Turning to `Cc1c(C)n(Cc2ccccc2)c2ccc(C(=O)OCCN(C)C)cc12`, the Potency is 33.5 µM (active). In the case of `C=C(C)C(=O)OCC(O)COc1ccc(C(C)(C)c2ccc(OCC(O)COC(=O)C(=C)C)cc2)cc1` (stereo not given), the Potency entry was “inactive”. Still for that read-out and setting: under `COc1cc(Cl)c(OC)cc1N` stands “inactive”. Consider `CC(C)(C)c1ccc(C(=O)CCCN2CCC(OC(c3ccccc3)c3ccccc3)CC2)cc1`, for which the Potency entry is “inactive”. For the compound `COc1ccc2cc([C@H](C)C(=O)O)ccc2c1`, the Potency entry was “inactive”.

Consider `CC1CCCC1`, for which the Potency entry is “inactive”. Turning to `CS(=O)(=O)c1ccc([C@@H](CC2CCCC2)C(=O)Nc2cnccn2)cc1Cl`, the Potency result is “inactive”.

In the case of `CCCCOC(=O)c1ccccc1C(=O)OCC(CC)CCCC` (stereo not given), the Potency entry was “inactive”. Same read-out and setting: under `COc1ccc2ccccc2c1` stands “inactive”; under `CN(C)CCOC(c1ccccc1)c1ccccc1`, “inactive”. On to `COc1cc([C@@H]2c3cc4c(cc3[C@@H](O[C@@H]3O[C@@H]5CO[C@@H](C)O[C@H]5[C@H](O)[C@H]3O)[C@H]3COC(=O)[C@H]23)OCO4)cc(OC)c1O`, for which the Potency entry was “inactive”. The same measure, in the same setting: then `COCCOC`, with “inactive”.

On to `CC(C)(C(=O)O)c1ccc(C(O)CCCN2CCC(C(O)(c3ccccc3)c3ccccc3)CC2)cc1` (stereo not given), for which the Potency entry was “inactive”.

Take `CC(C)(C)c1csc(-c2cc3cc(OCc4ccccc4CC(=O)O)ccc3o2)n1`: the Potency entry is “inactive”.

For the compound `CC(=O)N(C)C`, the Potency result is “inactive”.

Consider `CN1CCN(CCCN2c3ccccc3Sc3ccc(S(=O)(=O)N(C)C)cc32)CC1`, for which the Potency is 0.0473 µM (active). Same read-out and setting: under `CCCCCCCC1CCC(=O)O1` (stereo not given) stands “inactive”.
